Measurements published in the supplement of paper PMC6555819.

Key:
Assay in all cases: PBM binding z-score (relative to random genomic background probes); higher = stronger binding; sequences stand for … in GC…GCGATTGACAGCGTAGAATGAAGG
[1] = tested on: PPARg:RXRa DBDmut IVT, anti-RXR (DBD mutation: RXRa K156A/R161A, NR concentration 270 nM, RXRa partner concentration 90 nM)
How it was run: (§1)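 Ligand-free nuclear receptor dimers were applied to custom Agilent 4×180K protein-binding microarrays whose double-stranded probes carried direct-repeat seeds, single-nucleotide variants, half-site ablations and random human genomic background sequences in 34-nt variable regions. Incubation lasted 1 h. Binding z-scores were computed against the random background probes from regression-normalized fluorescence.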

[2] = tested on: PPARg:RXRa IVT, anti-PPARg (NR concentration 270 nM, RXRa partner concentration 90 nM)
How it was run: as §1

[3] = tested on: PPARg DBDmut:RXRa IVT, anti-PPARg (DBD mutation: PPARg1 K132A/R137A, NR concentration 270 nM, RXRa partner concentration 90 nM)
How it was run: as §1

[4] = tested on: PPARg DBDmut IVT, anti-PPARg (DBD mutation: PPARg1 K132A/R137A, NR concentration 270 nM)
How it was run: as §1

[5] = tested on: PPARg homodimer (NR concentration 180 nM)
How it was run: as §1

[6] = tested on: PXR:RXRa (NR concentration 270 nM, RXRa partner concentration 90 nM)
How it was run: as §1

[7] = tested on: PXR homodimer (NR concentration 270 nM)
How it was run: as §1

[8] = tested on: RARa:RXR (NR concentration 270 nM, RXRa partner concentration 90 nM)
How it was run: as §1

[9] = tested on: RARa homodimer (NR concentration 270 nM)
How it was run: as §1

[10] = tested on: RARb:RXRa (NR concentration 270 nM, RXRa partner concentration 90 nM)
How it was run: as §1

[11] = tested on: RARb homodimer (NR concentration 270 nM)
How it was run: as §1

[12] = tested on: RARg:RXRa (NR concentration 270 nM, RXRa partner concentration 90 nM)
How it was run: as §1

[13] = tested on: RARg homodimer (NR concentration 270 nM)
How it was run: as §1

[14] = tested on: RXRa DBDmut IVT, anti-RXR (DBD mutation: RXRa K156A/R161A, NR concentration 90 nM)
How it was run: as §1

[15] = tested on: RXRa homodimer (NR concentration 180 nM)
How it was run: as §1

[16] = tested on: THRa:RXRa (NR concentration 90 nM, RXRa partner concentration 90 nM)
How it was run: as §1

[17] = tested on: THRa homodimer (NR concentration 90 nM)
How it was run: as §1

[18] = tested on: VDR:RXRa (NR concentration 270 nM, RXRa partner concentration 90 nM)
How it was run: as §1

[19] = tested on: VDR homodimer (NR concentration 270 nM)
How it was run: as §1

Row | Sequence | PBM binding z-score [1] | PBM binding z-score [2] | PBM binding z-score [3] | PBM binding z-score [4] | PBM binding z-score [5] | PBM binding z-score [6] | PBM binding z-score [7] | PBM binding z-score [8] | PBM binding z-score [9] | PBM binding z-score [10] | PBM binding z-score [11] | PBM binding z-score [12] | PBM binding z-score [13] | PBM binding z-score [14] | PBM binding z-score [15] | PBM binding z-score [16] | PBM binding z-score [17] | PBM binding z-score [18] | PBM binding z-score [19]
1 | AATACAGGGTCATCATAGGCCAGAGTACGCACAG | 2.62 | 3.98 | 1.5 | 0.916 | 1.8 | 4.42 | 1.01 | 4.65 | 1.25 | 4.25 | 3.57 | 5.66 | 5.42 | 3.54 | 6.89 | 4.39 | 1.78 | 5.14 | 3.46
2 | CCTATTAGTTGACCATAACGGCAACCGAAGCTCG | 0.934 | 0.243 | 0.836 | 1.13 | 2.08 | 0.499 | 1.25 | 0.72 | 2.49 | 0.584 | 1.01 | 0.618 | 0.817 | 0.595 | 0.625 | 0.388 | 0.93 | 0.7 | 1.08
3 | ACAGACAGGTGATGTAGGTAACTCAGGCTATCAT | 1.26 | 2.15 | 0.582 | 0.742 | -0.119 | -0.31 | 0.148 | -0.0493 | 0.492 | 0.149 | 0.224 | 0.333 | 0.539 | -0.0727 | 0.19 | 0.566 | -0.00745 | -0.00251 | -0.512
4 | ACAGACAGGTGATGAAGTTAACTCAGGCTATCAT | -0.14 | 0.266 | 0.864 | 0.239 | 0.153 | 0.166 | 0.125 | 0.133 | 0.502 | -0.00565 | 0.22 | -0.00666 | 0.328 | -0.128 | 0.00488 | 1.38 | -0.0538 | 0.117 | 0.197
5 | GGAACGAGGGCAAGTTGTTAGCAGAGTTTGATGG | 3.77 | 2.94 | -0.421 | -0.269 | 0.194 | 0.979 | 0.561 | 0.459 | -0.28 | 2.78 | 1.42 | 1.49 | 1.82 | 2.39 | 0.957 | 1.46 | 0.187 | 0.88 | 1.65
6 | GCTAGCAGACCATTTGGGTCACTCAATGACGGGC | 0.216 | 0.941 | -0.491 | -0.941 | -0.202 | 0.0959 | -0.826 | 0.598 | -0.667 | 0.935 | 1.42 | 0.72 | 0.826 | -0.303 | 0.514 | 1.38 | 0.434 | -0.0299 | -0.19
7 | CCTAGCAGGCCAGGGTCAGTCAAGCATTTCGCTT | -0.0042 | 0.156 | -1.41 | -1.98 | 0.086 | 1.04 | -0.793 | 1.69 | -0.695 | 2.09 | 2.16 | 2.07 | 1.85 | -0.296 | 1.65 | 1.75 | 0.116 | 0.634 | 0.172
8 | TTACCAAGGTGAGCTGAGGTCCTTGATCCAACTC | 0.555 | 1.8 | -0.248 | -1.12 | -0.702 | 1.26 | -0.737 | 0.613 | -1.39 | 1.04 | 0.469 | 0.18 | 0.227 | -0.639 | 0.399 | 3.79 | 0.733 | 0.464 | -0.397
9 | CGACCAAGGTCAGCAGGTCAGTGAAAGCGACGTG | 2.72 | 3.64 | -0.557 | -0.609 | 2.7 | 3.18 | -0.228 | 4.62 | 0.262 | 5.02 | 4.67 | 6.06 | 6.15 | 2.12 | 4.83 | 3.54 | 1.63 | 3.67 | 1.16
10 | CCAGACAGGTGAAAGGTAAGTCAGTCTGGTACGC | 2.21 | 2.43 | -0.386 | -0.609 | 0.848 | 0.517 | -0.131 | 1.06 | 0.44 | 1.14 | 0.843 | 1.2 | 0.478 | 0.066 | 1.68 | 0.828 | 0.0448 | 0.522 | 0.0335
11 | TCTAGCAGGACAGAGGGTCACTCAAGAGGTACGG | 0.809 | 0.465 | -0.0481 | -0.462 | 0.414 | 1.48 | -0.392 | 2.3 | -0.209 | 2.06 | 2.77 | 2.39 | 2.11 | 0.168 | 2.48 | 1.86 | -0.03 | 1.39 | 0.674
12 | TAGCCTAGGTCAGATCGGGCCAGGATACGCTATA | -0.033 | 1.22 | -0.531 | -0.442 | -0.135 | 0.771 | -0.663 | 0.816 | -1.26 | 3 | 1.88 | 2.77 | 3.35 | -0.775 | 1.45 | 4.2 | 0.225 | 0.248 | -0.433
13 | TAGCGTAGGTCATGGGCCAGTATACCACGCGAAC | 0.846 | 2.41 | -0.196 | 0.0667 | 0.862 | 2.19 | -0.726 | 3.4 | -0.444 | 3.9 | 2.74 | 4.61 | 4.67 | -0.189 | 4.73 | 2.38 | -0.142 | 2.24 | 0.0635
14 | GTAACAAGGTGAATAGGTCGTTGATGAGTAGGCG | 3.26 | 3.65 | 0.827 | 0.585 | 1.61 | 1.02 | 0.451 | 2.04 | 0.797 | 2.06 | 1.9 | 2.74 | 1.68 | 0.149 | 2.29 | 2.06 | 0.594 | 1.22 | 0.415
